# Source: PubChem BioAssay (EPA / NIEHS)
# Active and inactive are the calls of the source. The calls were made as follows: active = hit-call score of the fitted dose curve at least 0.9, where 1 is the maximum; inactive = score below 0.9.
# Read-out: Cytochrome P450 4A22 (Homo sapiens) (UniProt Q5TCH4)
# Assay: LTEA_HepaRG_CYP4A22: Life Technologies and Expression Analysis (LTEA) Assay for Cytochrome P450 4A22 (CYP4A22) using HepaRG (AID 2283495)
# Settings: mRNA level, 48 h; actives raise or lower the signal
# Procedure: LTEA_HepaRG is a cell based, multiplexed-readout assay that uses HepaRG, a human liver cell line, with measurements taken at 48 hours after chemical dosing on a 96-well plate.LTEA_HepaRG_CYP4A22 is one of 102 assay component(s) measured in the LTEA HepaRG cell culture assay. It is a marker of NR mediated metabolism.Data from the assay component LTEA_HepaRG_CYP4A22 was analyzed into 1 endpoint. This assay endpoint, LTEA_HepaRG_CYP4A22, was analyzed with bidirectional fitting relative to DMSO as the negative control and baseline of activity. Using a type of inducible reporter, measures of mRNA induction for gain or loss-of-signal activity can be used to understand regulation of transcription factor activity. To generalize the intended target to other relatable targets, this assay endpoint is annotated to the cyp intended target family, where the subfamily is xenobiotic metabolism.
# A total of 1060 chemcials from the ToxCast library were tested in eight-point concentration-response experiments. Cell culture and cytotoxicity assays were conducted at Thermo Fisher Scientific's Custom Services facility (Madison, WI). A single lot of human HepaRG cells (Thermo Fisher Scientific, Frederick, MD) was used for the cell culture experiments. 96-well format collagen type I coated plates of human HepaRG cells were prepared using established methods. Briefly, cryopreserved HepaRG cells were thawed, plated at a density of approximately 100,000 cells/well in HepaRG Thaw, Plate, and General Purpose media (HPRG770, Thermo Fisher Scientific), and incubated for 48 hours. 0.5% DMSO was selected as vehicle control to balance the requisite need of DMSO in HepaRG cultures to maintain differentiation (for example, baseline metabolism, proportions of hepatocytes vs. cholangiocytes), while enabling further hepatic receptor pathway activation (for example, PXR and CAR) in response to chemical exposure. 48 hours after plating, the culture medium was replaced with HepaRG Serum-Free Incudtion Media. Cells were exposed to each test chemical in duplicate and maintained in CO2 incubators for another 48 hours. Chemical plates were thawed to room temperature and 200x concentrations of treatment groups were prepared. 8-point conentration-reponse curves were made with the highest exposure at 100 uM, followed by half-log dilutions, all in 0.5% DMSO. Each test plate contained variouse controls, induction positive controls (1mM phenobarbital), cytotoxicity positive controls ([…] aflatoxin B1), vehicle controls (0.5% DMSO), and total lysis controls (0.5% DMSO). Cell morphology images were taken using an Essen IncuCyte FLR automated microscope, with six 96-well plates imaged in about 24 minutes. Images were captured and exported and JPEG files. Spent culture media was transfered to black-well plates for the LDH assay, and remaining media was sorted at -80 C for later use. Cells were treated with RLT buffer and frozen until shipped for gene expression analysis. Total RNA was isolated from the cell suspension in 75 uL of Buffer RLT (Qiagen, Germantown, MD 20874) by Quintiles/Expression Analysis (Durham, NC) using a custom isolation procedure. Total RNA from each plate well was transferred to a preamplification plate. Fluidigm's 96.96 Dynamic ArrayTM (Fluidigm, Amsterdam, the Netherlands) technology was used for gene expression analyses by quantitative reverse transcription polymerase chain reaction (qRT-PCR, performed by Quintiles/Expression Analysis, Durham, NC)89. Standard TaqManTM Assays (Applied Biosystems/ThermoFisher Scientific, Foster City, CA) were used to assess the expression of 93 genes selected based on their selectivity and sensitivity to important hepatic receptors known to be modulated by environmental chemicals; importance in human hepatocyte functionality; and hepatotoxicity. […]
Structure (SMILES),outcome,AC50
N#Cc1c(Cl)cccc1Cl,inactive,–
CCOP(=O)(OCC)Oc1nc(Cl)c(Cl)cc1Cl,–,90.1 µM (active)
CCC(C)n1c(=O)[nH]c(C)c(Br)c1=O (stereo not given),–,7.06 µM (active)
COc1cc(Cl)c(OC)cc1Cl,inactive,–
CCCCC(O)(Cn1cncn1)c1ccc(Cl)cc1Cl (stereo not given),–,67.8 µM (active)
CCN(CC)C(=O)C(C)Oc1cccc2ccccc12 (stereo not given),–,78.3 µM (active)
CC(C)NC(=O)N1CC(=O)N(c2cc(Cl)cc(Cl)c2)C1=O,–,8.83 µM (active)
CNC(=O)Oc1cccc2ccccc12,inactive,–
CCOC(=O)C(C)OC(=O)c1cc(Oc2ccc(C(F)(F)F)cc2Cl)ccc1[N+](=O)[O-] (stereo not given),–,0.414 µM (active)
CCOc1nc(F)cc2nc(S(=O)(=O)Nc3c(Cl)cccc3Cl)nn12,inactive,–
CC1(C)C(C(=O)OC(C#N)c2cccc(Oc3ccccc3)c2)C1(C)C (stereo not given),inactive,–
COP(=S)(OC)SCn1nnc2ccccc2c1=O,inactive,–
N#Cc1c[nH]cc1-c1cccc2c1OC(F)(F)O2,–,84.8 µM (active)
N#CN=C1SCCN1Cc1ccc(Cl)nc1,inactive,–
COC(=O)N(C(=O)N1CO[C@@]2(C(=O)OC)Cc3cc(Cl)ccc3C2=N1)c1ccc(OC(F)(F)F)cc1,–,28.9 µM (active)
C=CCOC(=O)C(C)(C)OC(=O)c1cc(-n2c(=O)cc(C(F)(F)F)n(C)c2=O)ccc1Cl,inactive,–
CCSC(=O)N1CCCCCC1,inactive,–
CC(C)Oc1cccc(NC(=O)c2ccccc2C(F)(F)F)c1,inactive,–
CCN(CC)c1nc(C)cc(OP(=S)(OC)OC)n1,inactive,–
Cc1cnc(C2=NC(C)(C(C)C)C(=O)N2)c(C(=O)O)c1 (stereo not given),inactive,–

Structure (SMILES),outcome,AC50
COC(=O)NS(=O)(=O)c1ccc(N)cc1,inactive,–
COCC(=O)N(c1c(C)cccc1C)C(C)C(=O)OC (stereo not given),inactive,–
O=P(O)(O)CCCl,inactive,–
Clc1nc(Cl)nc(Nc2ccccc2Cl)n1,inactive,–
CS(=O)(=O)c1cc(C(F)(F)F)ccc1C(=O)c1cnoc1C1CC1,inactive,–
CC(C)Nc1nc(Cl)nc(NC(C)C)n1,inactive,–
COC(=O)c1c(C(F)F)nc(C(F)(F)F)c(C2=NCCS2)c1CC(C)C,inactive,–
CCCCC(C#N)(Cn1cncn1)c1ccc(Cl)cc1 (stereo not given),–,51.8 µM (active)
CN=C=S,inactive,–
CC(C)=CC1C(C(=O)OCc2coc(Cc3ccccc3)c2)C1(C)C (stereo not given),inactive,–
C=C(C)CN(CC)c1c([N+](=O)[O-])cc(C(F)(F)F)cc1[N+](=O)[O-],inactive,–
CCOP(=S)(OCC)Oc1nc(Cl)n(C(C)C)n1,–,35.9 µM (active)
CS(=O)(=O)c1ccc(C(=O)C2C(=O)CCCC2=O)c([N+](=O)[O-])c1,inactive,–
COCc1cnc(C2=NC(C)(C(C)C)C(=O)N2)c(C(=O)O)c1 (stereo not given),inactive,–
OC(c1ccc(Cl)cc1)(c1ccc(Cl)cc1)C(Cl)(Cl)Cl,inactive,–
CC1(C)CCC(=Cc2ccc(Cl)cc2)C1(O)Cn1cncn1 (stereo not given),–,14.6 µM (active)
Nc1cnn(-c2ccccc2)c(=O)c1Cl,inactive,–
CNC(=O)N(C)c1nnc(C(C)(C)C)s1,inactive,–
Cn1c(-c2ccccc2)cc(-c2ccccc2)[n+]1C,–,24 µM (active)
CN/C(=N\[N+](=O)[O-])NCc1cnc(Cl)s1,inactive,–
